# Experiments:
# Experiment in all cases: yeast three-hybrid, YBZ-1, SC-Leu-His + 0.5 mM 3-AT, 4 days
# Conditions in all cases: tags: N-Gal4 AD-HA kept; label: inside an RPR1-promoter hybrid RNA with tandem MS2 sites; ssRNA
# PUM1 PUF domain R1-KGL = PUM1 PUF domain R1-KGL (Homo sapiens, UniProt Q14671 828-1176, S863K;R864G;Q867L)
# In short: (§1)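 The interaction score is the logarithmic change in variant frequency from input to selection. It uses log2, with a pseudocount of 1 for absent variants, and frequencies came from PCR-amplified, Illumina-sequenced repeat regions. The libraries were Pumilio-1 PUF domains randomized at the three base-contacting residues per repeat, co-expressed with matching RNA elements in strain YBZ-1 (LexA–MS2 coat fusion, HIS3 reporter). Plating lasted four days on SC-Leu (input) or SC-Leu-His + 0.5 mM 3-AT (selection).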
# PUM1 PUF domain R1-GRH = PUM1 PUF domain R1-GRH (Homo sapiens, UniProt Q14671 828-1176, S863G;Q867H)
# In short: as §1
# PUM1 PUF domain R1-KWM = PUM1 PUF domain R1-KWM (Homo sapiens, UniProt Q14671 828-1176, S863K;R864W;Q867M)
# In short: as §1
# PUM1 PUF domain R3-LRR = PUM1 PUF domain R3-LRR (Homo sapiens, UniProt Q14671 828-1176, C935L;Q939R)
# In short: as §1
# PUM1 PUF domain R3-LHA = PUM1 PUF domain R3-LHA (Homo sapiens, UniProt Q14671 828-1176, C935L;R936H;Q939A)
# In short: as §1
# PUM1 PUF domain R4-EPR = PUM1 PUF domain R4-EPR (Homo sapiens, UniProt Q14671 828-1176, N971E;H972P;Q975R)
# In short: as §1
# PUM1 PUF domain R8-KKR = PUM1 PUF domain R8-KKR (Homo sapiens, UniProt Q14671 828-1176, N1122K;Y1123K;Q1126R)
# In short: as §1
# PUM1 PUF domain R4-APS = PUM1 PUF domain R4-APS (Homo sapiens, UniProt Q14671 828-1176, N971A;H972P;Q975S)
# In short: as §1
# PUM1 PUF domain R5-DFP = PUM1 PUF domain R5-DFP (Homo sapiens, UniProt Q14671 828-1176, C1007D;R1008F;Q1011P)
# In short: as §1
# PUM1 PUF domain R5-PRE = PUM1 PUF domain R5-PRE (Homo sapiens, UniProt Q14671 828-1176, C1007P;Q1011E)
# In short: as §1
# PUM1 PUF domain R5-DKR = PUM1 PUF domain R5-DKR (Homo sapiens, UniProt Q14671 828-1176, C1007D;R1008K;Q1011R)
# In short: as §1
# PUM1 PUF domain R5-RAN = PUM1 PUF domain R5-RAN (Homo sapiens, UniProt Q14671 828-1176, C1007R;R1008A;Q1011N)
# In short: as §1
# PUM1 PUF domain R5-KGV = PUM1 PUF domain R5-KGV (Homo sapiens, UniProt Q14671 828-1176, C1007K;R1008G;Q1011V)
# In short: as §1
# PUM1 PUF domain R5-DHL = PUM1 PUF domain R5-DHL (Homo sapiens, UniProt Q14671 828-1176, C1007D;R1008H;Q1011L)
# In short: as §1
# PUM1 PUF domain R3-YSV = PUM1 PUF domain R3-YSV (Homo sapiens, UniProt Q14671 828-1176, C935Y;R936S;Q939V)
# In short: as §1
# PUM1 PUF domain R5-SGV = PUM1 PUF domain R5-SGV (Homo sapiens, UniProt Q14671 828-1176, C1007S;R1008G;Q1011V)
# In short: as §1
# PUM1 PUF domain R3-DWS = PUM1 PUF domain R3-DWS (Homo sapiens, UniProt Q14671 828-1176, C935D;R936W;Q939S)
# In short: as §1
# PUM1 PUF domain R4-RCG = PUM1 PUF domain R4-RCG (Homo sapiens, UniProt Q14671 828-1176, N971R;H972C;Q975G)
# In short: as §1
# PUM1 PUF domain R6-SWC = biological target: T1, PUM1 PUF domain R6-SWC (Homo sapiens, UniProt Q14671 828-1176, N1043S;Y1044W;Q1047C)
# T1 sequence: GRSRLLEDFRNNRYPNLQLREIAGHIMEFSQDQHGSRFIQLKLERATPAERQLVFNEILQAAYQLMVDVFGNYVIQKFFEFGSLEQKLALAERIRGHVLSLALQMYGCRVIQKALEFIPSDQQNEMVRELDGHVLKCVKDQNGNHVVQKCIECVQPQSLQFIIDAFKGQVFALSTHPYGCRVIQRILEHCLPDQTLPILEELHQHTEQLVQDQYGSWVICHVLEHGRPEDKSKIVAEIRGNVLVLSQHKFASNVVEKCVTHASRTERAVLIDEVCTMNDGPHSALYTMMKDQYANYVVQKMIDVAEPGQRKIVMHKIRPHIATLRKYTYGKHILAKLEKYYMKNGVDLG
# In short: as §1
# PUM1 PUF domain R4-VGI = PUM1 PUF domain R4-VGI (Homo sapiens, UniProt Q14671 828-1176, N971V;H972G;Q975I)
# In short: as §1
# PUM1 PUF domain R5-PRE, sequence (Q14671 828-1176 C1007P/Q1011E): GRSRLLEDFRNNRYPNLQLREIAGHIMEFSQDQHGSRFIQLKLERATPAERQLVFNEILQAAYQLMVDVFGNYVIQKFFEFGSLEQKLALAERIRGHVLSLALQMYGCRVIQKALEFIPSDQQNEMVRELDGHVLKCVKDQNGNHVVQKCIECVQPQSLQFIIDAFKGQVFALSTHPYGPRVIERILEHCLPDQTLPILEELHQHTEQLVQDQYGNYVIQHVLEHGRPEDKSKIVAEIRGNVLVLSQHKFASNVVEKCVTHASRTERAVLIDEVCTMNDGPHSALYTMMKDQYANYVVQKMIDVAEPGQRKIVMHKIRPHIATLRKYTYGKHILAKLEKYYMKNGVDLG
# PUM1 PUF domain R5-DHL, sequence (Q14671 828-1176 C1007D/R1008H/Q1011L): as the sequence (Q14671 828-1176 C1007P/Q1011E) above, with P180D, R181H, E184L counted along it
# PUM1 PUF domain R4-EPR, sequence (Q14671 828-1176 N971E/H972P/Q975R): as the sequence (Q14671 828-1176 C1007P/Q1011E) above, with N144E, H145P, Q148R, P180C, E184Q counted along it
# PUM1 PUF domain R3-LRR, sequence (Q14671 828-1176 C935L/Q939R): as the sequence (Q14671 828-1176 C1007P/Q1011E) above, with C108L, Q112R, P180C, E184Q counted along it
# PUM1 PUF domain R1-KGL, sequence (Q14671 828-1176 S863K/R864G/Q867L): as the sequence (Q14671 828-1176 C1007P/Q1011E) above, with S36K, R37G, Q40L, P180C, E184Q counted along it
# PUM1 PUF domain R5-RAN, sequence (Q14671 828-1176 C1007R/R1008A/Q1011N): as the sequence (Q14671 828-1176 C1007P/Q1011E) above, with P180R, R181A, E184N counted along it
# PUM1 PUF domain R5-DKR, sequence (Q14671 828-1176 C1007D/R1008K/Q1011R): as the sequence (Q14671 828-1176 C1007P/Q1011E) above, with P180D, R181K, E184R counted along it
# PUM1 PUF domain R3-DWS, sequence (Q14671 828-1176 C935D/R936W/Q939S): as the sequence (Q14671 828-1176 C1007P/Q1011E) above, with C108D, R109W, Q112S, P180C, E184Q counted along it
# PUM1 PUF domain R5-KGV, sequence (Q14671 828-1176 C1007K/R1008G/Q1011V): as the sequence (Q14671 828-1176 C1007P/Q1011E) above, with P180K, R181G, E184V counted along it
# PUM1 PUF domain R5-DFP, sequence (Q14671 828-1176 C1007D/R1008F/Q1011P): as the sequence (Q14671 828-1176 C1007P/Q1011E) above, with P180D, R181F, E184P counted along it
# PUM1 PUF domain R5-SGV, sequence (Q14671 828-1176 C1007S/R1008G/Q1011V): as the sequence (Q14671 828-1176 C1007P/Q1011E) above, with P180S, R181G, E184V counted along it
# PUM1 PUF domain R3-YSV, sequence (Q14671 828-1176 C935Y/R936S/Q939V): as the sequence (Q14671 828-1176 C1007P/Q1011E) above, with C108Y, R109S, Q112V, P180C, E184Q counted along it
sequence,measurement,setting,value
GGCUAGAACUAGUGGAUCCCCCGGCGCCCGGCGGCUCGAGCCCGGGUAAGUGUAAAUCGUCUGCAUGCCGCCGGGCGCCAUGCCUGCAGGUCGACUCUAGAAAACAUG,binding signal,PUM1 PUF domain R1-KGL,3.12 log2 enrichment (interaction score)
same,binding signal,PUM1 PUF domain R1-GRH,1.98 log2 enrichment (interaction score)
GGCUAGAACUAGUGGAUCCCCCGGCGCCCGGCGGCUCGAGCCCGGGUAAGUGUAAAUGGUCUGCAUGCCGCCGGGCGCCAUGCCUGCAGGUCGACUCUAGAAAACAUG,binding signal,PUM1 PUF domain R1-KGL,1.8 log2 enrichment (interaction score)
same,binding signal,PUM1 PUF domain R1-KWM,1.15 log2 enrichment (interaction score)
GGCUAGAACUAGUGGAUCCCCCGGCGCCCGGCGGCUCGAGCCCGGGUAAGUGUAAUUAGUCUGCAUGCCGCCGGGCGCCAUGCCUGCAGGUCGACUCUAGAAAACAUG,binding signal,PUM1 PUF domain R3-LRR,0.21 log2 enrichment (interaction score)
same,binding signal,PUM1 PUF domain R3-LHA,3.56 log2 enrichment (interaction score)
GGCUAGAACUAGUGGAUCCCCCGGCGCCCGGCGGCUCGAGCCCGGGUAAGUGUAUAUAGUCUGCAUGCCGCCGGGCGCCAUGCCUGCAGGUCGACUCUAGAAAACAUG,binding signal,PUM1 PUF domain R4-EPR,2.23 log2 enrichment (interaction score)
GGCUAGAACUAGUGGAUCCCCCGGCGCCCGGCGGCUCGAGCCCGGGUAAGCGUAAAUAGUCUGCAUGCCGCCGGGCGCCAUGCCUGCAGGUCGACUCUAGAAAACAUG,binding signal,PUM1 PUF domain R8-KKR,5.03 log2 enrichment (interaction score)
GGCUAGAACUAGUGGAUCCCCCGGCGCCCGGCGGCUCGAGCCCGGGUAAGUGUACAUAGUCUGCAUGCCGCCGGGCGCCAUGCCUGCAGGUCGACUCUAGAAAACAUG,binding signal,PUM1 PUF domain R4-EPR,3.74 log2 enrichment (interaction score)
same,binding signal,PUM1 PUF domain R4-APS,1.86 log2 enrichment (interaction score)
GGCUAGAACUAGUGGAUCCCCCGGCGCCCGGCGGCUCGAGCCCGGGUAAGUGUUAAUAGUCUGCAUGCCGCCGGGCGCCAUGCCUGCAGGUCGACUCUAGAAAACAUG,binding signal,PUM1 PUF domain R5-DFP,5.24 log2 enrichment (interaction score)
same,binding signal,PUM1 PUF domain R5-PRE,2.73 log2 enrichment (interaction score)
GGCUAGAACUAGUGGAUCCCCCGGCGCCCGGCGGCUCGAGCCCGGGUAAGUGUCAAUAGUCUGCAUGCCGCCGGGCGCCAUGCCUGCAGGUCGACUCUAGAAAACAUG,binding signal,PUM1 PUF domain R5-DKR,5.01 log2 enrichment (interaction score)
same,binding signal,PUM1 PUF domain R5-RAN,2.21 log2 enrichment (interaction score)
same,binding signal,PUM1 PUF domain R5-KGV,4.44 log2 enrichment (interaction score)
same,binding signal,PUM1 PUF domain R5-DHL,2.14 log2 enrichment (interaction score)
GGCUAGAACUAGUGGAUCCCCCGGCGCCCGGCGGCUCGAGCCCGGGUAAGUGUAAGUAGUCUGCAUGCCGCCGGGCGCCAUGCCUGCAGGUCGACUCUAGAAAACAUG,binding signal,PUM1 PUF domain R3-LRR,3.15 log2 enrichment (interaction score)
same,binding signal,PUM1 PUF domain R3-YSV,2.32 log2 enrichment (interaction score)
same,binding signal,PUM1 PUF domain R3-LHA,6.33 log2 enrichment (interaction score)
GGCUAGAACUAGUGGAUCCCCCGGCGCCCGGCGGCUCGAGCCCGGGUAAGUGUGAAUAGUCUGCAUGCCGCCGGGCGCCAUGCCUGCAGGUCGACUCUAGAAAACAUG,binding signal,PUM1 PUF domain R5-SGV,2.69 log2 enrichment (interaction score)
same,binding signal,PUM1 PUF domain R5-DHL,2.54 log2 enrichment (interaction score)
same,binding signal,PUM1 PUF domain R5-PRE,3.8 log2 enrichment (interaction score)
GGCUAGAACUAGUGGAUCCCCCGGCGCCCGGCGGCUCGAGCCCGGGUAAGUGUAAAUUGUCUGCAUGCCGCCGGGCGCCAUGCCUGCAGGUCGACUCUAGAAAACAUG,binding signal,PUM1 PUF domain R1-KWM,3.92 log2 enrichment (interaction score)
same,binding signal,PUM1 PUF domain R1-GRH,2.32 log2 enrichment (interaction score)
GGCUAGAACUAGUGGAUCCCCCGGCGCCCGGCGGCUCGAGCCCGGGUAAGUGUAAAUAGUCUGCAUGCCGCCGGGCGCCAUGCCUGCAGGUCGACUCUAGAAAACAUG,binding signal,PUM1 PUF domain R5-RAN,2.14 log2 enrichment (interaction score)
same,binding signal,PUM1 PUF domain R3-DWS,4.09 log2 enrichment (interaction score)
same,binding signal,PUM1 PUF domain R4-EPR,4.56 log2 enrichment (interaction score)
same,binding signal,PUM1 PUF domain R4-RCG,3.26 log2 enrichment (interaction score)
same,binding signal,PUM1 PUF domain R4-APS,4.36 log2 enrichment (interaction score)
same,binding signal,PUM1 PUF domain R5-DHL,3.58 log2 enrichment (interaction score)
same,binding signal,PUM1 PUF domain R6-SWC,3.92 log2 enrichment (interaction score)
same,binding signal,PUM1 PUF domain R8-KKR,1.33 log2 enrichment (interaction score)
same,binding signal,PUM1 PUF domain R4-VGI,2.49 log2 enrichment (interaction score)
same,binding signal,PUM1 PUF domain R5-PRE,3.07 log2 enrichment (interaction score)
